Common to all, as to test: DAPPL (digital affinity profiling via proximity ligation, sequencing); 10 mM Tris-HCl pH 7.5, 50 mM NaCl, 1 mM DTT, 4% glycerol, room temperature, 30 min; GST-TFs on glutathione beads, 16-mer random dsDNA library, 0.1% formaldehyde crosslink after washing; high values mean tight binding
One experiment deals with T1, FEV (Homo sapiens, UniProt Q99581 1-238).
T1 sequence: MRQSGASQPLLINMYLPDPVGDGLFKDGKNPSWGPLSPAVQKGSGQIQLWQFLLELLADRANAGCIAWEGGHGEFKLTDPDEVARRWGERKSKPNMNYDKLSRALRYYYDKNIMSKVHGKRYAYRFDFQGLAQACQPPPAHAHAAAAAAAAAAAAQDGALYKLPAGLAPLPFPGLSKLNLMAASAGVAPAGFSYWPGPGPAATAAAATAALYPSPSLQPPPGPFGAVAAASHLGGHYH
Conditions: protein: recombinant; tags: N-terminal GST; dsDNA, one strand shown. The method in brief: (§1)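 Each value of binding signal is a hexamer's read frequency for a factor divided by the same hexamer's frequency in the tag-only sample. Barcoded, bead-captured GST fusions of human transcription factors made in yeast were pooled with that sample and incubated with 200 nmole of a random double-stranded 16-mer DNA library in Tris/NaCl/DTT/glycerol buffer at room temperature for 30 min. Washing, 0.1% formaldehyde crosslinking, proximity ligation, PCR and Illumina NextSeq500 sequencing followed.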

The target in the next experiment is ETV5 (Homo sapiens, UniProt P41161 1-510). To be noted: protein: recombinant; tags: N-terminal GST; dsDNA, one strand shown. The method in brief: as §1
ETV5, sequence (P41161 whole entry): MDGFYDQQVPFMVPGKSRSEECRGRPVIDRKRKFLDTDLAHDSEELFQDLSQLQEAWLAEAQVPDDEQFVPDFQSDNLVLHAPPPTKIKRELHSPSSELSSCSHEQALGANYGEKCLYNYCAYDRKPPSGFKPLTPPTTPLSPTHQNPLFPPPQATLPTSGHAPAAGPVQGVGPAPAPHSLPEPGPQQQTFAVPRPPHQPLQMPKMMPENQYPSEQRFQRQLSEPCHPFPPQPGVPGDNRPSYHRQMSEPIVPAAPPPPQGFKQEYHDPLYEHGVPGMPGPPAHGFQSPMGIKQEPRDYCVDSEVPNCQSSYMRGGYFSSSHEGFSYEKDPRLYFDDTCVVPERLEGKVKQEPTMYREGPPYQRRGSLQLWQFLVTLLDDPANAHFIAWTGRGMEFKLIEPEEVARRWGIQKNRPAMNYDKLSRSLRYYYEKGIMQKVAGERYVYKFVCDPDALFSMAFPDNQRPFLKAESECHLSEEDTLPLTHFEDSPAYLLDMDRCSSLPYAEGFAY
Another experiment addresses HSF1 (Homo sapiens, UniProt Q00613 1-529). Conditions: protein: recombinant; tags: N-terminal GST; chain copies: 3; dsDNA, one strand shown. The method in brief:
as §1

A further experiment has as its target T2, SPIC (Homo sapiens, UniProt Q8N5J4 1-248).
T2 sequence: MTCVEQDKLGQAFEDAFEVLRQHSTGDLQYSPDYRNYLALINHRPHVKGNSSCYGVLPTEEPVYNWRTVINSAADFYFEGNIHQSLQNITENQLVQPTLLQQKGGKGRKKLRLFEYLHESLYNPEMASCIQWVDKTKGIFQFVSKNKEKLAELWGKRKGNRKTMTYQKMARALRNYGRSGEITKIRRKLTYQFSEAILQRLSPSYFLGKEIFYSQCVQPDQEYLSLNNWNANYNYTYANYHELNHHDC
Conditions: protein: recombinant; tags: N-terminal GST; dsDNA, one strand shown. The method in brief:
as §1

For another experiment, the target named is ELF4 (Homo sapiens, UniProt Q99607 1-663). To be noted: protein: recombinant; tags: N-terminal GST; dsDNA, one strand shown. The method in brief: as §1
ELF4, sequence (Q99607 whole entry): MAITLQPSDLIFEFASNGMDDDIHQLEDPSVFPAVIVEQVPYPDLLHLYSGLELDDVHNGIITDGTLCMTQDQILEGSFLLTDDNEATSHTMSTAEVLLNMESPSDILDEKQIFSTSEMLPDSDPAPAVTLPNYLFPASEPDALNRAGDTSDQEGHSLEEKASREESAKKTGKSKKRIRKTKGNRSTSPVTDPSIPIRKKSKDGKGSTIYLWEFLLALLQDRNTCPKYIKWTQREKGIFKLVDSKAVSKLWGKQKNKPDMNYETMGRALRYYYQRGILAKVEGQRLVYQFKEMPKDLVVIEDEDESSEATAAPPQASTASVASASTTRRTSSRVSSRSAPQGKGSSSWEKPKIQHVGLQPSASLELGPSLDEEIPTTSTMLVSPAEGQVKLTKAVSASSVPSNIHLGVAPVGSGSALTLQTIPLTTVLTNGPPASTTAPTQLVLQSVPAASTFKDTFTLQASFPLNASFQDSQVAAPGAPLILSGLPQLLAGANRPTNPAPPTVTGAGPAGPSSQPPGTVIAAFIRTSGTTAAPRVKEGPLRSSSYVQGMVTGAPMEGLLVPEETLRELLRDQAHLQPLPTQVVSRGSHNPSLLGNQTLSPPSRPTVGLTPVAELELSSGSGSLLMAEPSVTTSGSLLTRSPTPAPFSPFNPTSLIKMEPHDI
The target in a further experiment is T3, ELK4 (Homo sapiens, UniProt P28324-2 1-405).
T3 sequence: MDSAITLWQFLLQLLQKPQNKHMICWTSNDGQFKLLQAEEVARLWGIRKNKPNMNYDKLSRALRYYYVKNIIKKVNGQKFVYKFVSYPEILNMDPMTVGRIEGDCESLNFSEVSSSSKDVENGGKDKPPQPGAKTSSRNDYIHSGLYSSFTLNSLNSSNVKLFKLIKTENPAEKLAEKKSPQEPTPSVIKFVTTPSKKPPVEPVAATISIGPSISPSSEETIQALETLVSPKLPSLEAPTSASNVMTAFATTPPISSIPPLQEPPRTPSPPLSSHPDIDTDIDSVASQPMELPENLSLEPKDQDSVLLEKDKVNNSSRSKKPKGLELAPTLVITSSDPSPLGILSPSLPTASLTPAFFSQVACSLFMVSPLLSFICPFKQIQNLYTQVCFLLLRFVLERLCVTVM
To be noted: protein: recombinant; tags: N-terminal GST; dsDNA, one strand shown. The method in brief:
as §1

The target of a further experiment is T4, ETV2 (Homo sapiens, UniProt O00321 1-342).
T4 sequence: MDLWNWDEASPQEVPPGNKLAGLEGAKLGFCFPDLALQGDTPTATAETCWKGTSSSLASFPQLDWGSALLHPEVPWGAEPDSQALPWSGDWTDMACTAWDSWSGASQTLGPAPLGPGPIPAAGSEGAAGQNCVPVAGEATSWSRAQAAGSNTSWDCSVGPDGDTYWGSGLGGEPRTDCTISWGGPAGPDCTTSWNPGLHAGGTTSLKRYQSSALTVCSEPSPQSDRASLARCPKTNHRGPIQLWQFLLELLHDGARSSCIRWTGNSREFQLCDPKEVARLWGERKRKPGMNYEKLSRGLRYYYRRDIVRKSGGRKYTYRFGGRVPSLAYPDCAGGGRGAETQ
To be noted: protein: recombinant; tags: N-terminal GST; dsDNA, one strand shown. The method in brief:
as §1

Another experiment has as its target T5, ELF3 (Homo sapiens, UniProt P78545 1-371).
T5 sequence: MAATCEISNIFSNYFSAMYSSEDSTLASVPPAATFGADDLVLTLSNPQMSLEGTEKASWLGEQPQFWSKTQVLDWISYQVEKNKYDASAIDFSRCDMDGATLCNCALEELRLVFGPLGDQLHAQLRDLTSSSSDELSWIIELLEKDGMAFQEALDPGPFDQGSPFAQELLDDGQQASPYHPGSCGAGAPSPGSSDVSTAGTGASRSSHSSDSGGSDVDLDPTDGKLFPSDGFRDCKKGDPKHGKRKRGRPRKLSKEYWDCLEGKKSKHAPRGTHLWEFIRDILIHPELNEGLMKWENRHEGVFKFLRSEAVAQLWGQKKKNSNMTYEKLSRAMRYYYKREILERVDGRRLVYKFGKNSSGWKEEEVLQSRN
Conditions: protein: recombinant; tags: N-terminal GST; dsDNA, one strand shown. The method in brief: as §1

In the next experiment the target is CRX (Homo sapiens, UniProt O43186 1-299). Conditions: protein: recombinant; tags: N-terminal GST; dsDNA, one strand shown. The method in brief:
as §1

The target in a further experiment is ETV1 (Homo sapiens, UniProt P50549 1-477). To be noted: protein: recombinant; tags: N-terminal GST; dsDNA, one strand shown. The method in brief: as §1
ETV1, sequence (P50549 whole entry): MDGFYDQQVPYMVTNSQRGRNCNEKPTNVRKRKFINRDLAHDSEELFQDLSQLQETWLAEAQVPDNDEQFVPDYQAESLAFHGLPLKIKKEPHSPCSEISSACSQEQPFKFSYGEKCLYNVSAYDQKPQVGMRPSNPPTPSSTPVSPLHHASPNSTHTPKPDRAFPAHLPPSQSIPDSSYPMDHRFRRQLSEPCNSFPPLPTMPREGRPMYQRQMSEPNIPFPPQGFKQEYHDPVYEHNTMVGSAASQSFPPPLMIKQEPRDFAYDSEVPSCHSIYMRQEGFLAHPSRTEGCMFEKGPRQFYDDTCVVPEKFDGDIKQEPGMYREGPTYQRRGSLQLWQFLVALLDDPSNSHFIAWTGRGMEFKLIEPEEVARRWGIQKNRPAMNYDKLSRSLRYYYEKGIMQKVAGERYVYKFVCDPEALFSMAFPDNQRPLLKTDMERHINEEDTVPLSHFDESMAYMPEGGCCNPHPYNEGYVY
For the next experiment, the target named is T6, ERF (Homo sapiens, UniProt P50548 1-548).
T6 sequence: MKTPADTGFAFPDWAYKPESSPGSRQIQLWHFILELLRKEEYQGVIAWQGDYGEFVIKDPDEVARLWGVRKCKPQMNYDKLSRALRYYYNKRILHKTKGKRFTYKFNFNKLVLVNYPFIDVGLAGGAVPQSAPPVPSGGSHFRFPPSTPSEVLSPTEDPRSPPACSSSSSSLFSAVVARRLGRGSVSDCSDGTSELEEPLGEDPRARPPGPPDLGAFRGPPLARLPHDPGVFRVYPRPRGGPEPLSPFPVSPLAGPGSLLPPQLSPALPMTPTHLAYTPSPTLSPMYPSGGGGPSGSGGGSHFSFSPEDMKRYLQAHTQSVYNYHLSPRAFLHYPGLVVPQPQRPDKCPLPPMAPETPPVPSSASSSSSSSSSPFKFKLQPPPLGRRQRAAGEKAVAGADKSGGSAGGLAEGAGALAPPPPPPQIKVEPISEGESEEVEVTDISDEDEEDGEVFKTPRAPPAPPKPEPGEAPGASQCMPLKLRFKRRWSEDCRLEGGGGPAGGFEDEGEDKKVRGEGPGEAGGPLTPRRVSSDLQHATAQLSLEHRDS
To be noted: protein: recombinant; tags: N-terminal GST; dsDNA, one strand shown. The method in brief: as §1

In a further experiment the target is T7, ETV3L (Homo sapiens, UniProt Q6ZN32 1-361).
T7 sequence: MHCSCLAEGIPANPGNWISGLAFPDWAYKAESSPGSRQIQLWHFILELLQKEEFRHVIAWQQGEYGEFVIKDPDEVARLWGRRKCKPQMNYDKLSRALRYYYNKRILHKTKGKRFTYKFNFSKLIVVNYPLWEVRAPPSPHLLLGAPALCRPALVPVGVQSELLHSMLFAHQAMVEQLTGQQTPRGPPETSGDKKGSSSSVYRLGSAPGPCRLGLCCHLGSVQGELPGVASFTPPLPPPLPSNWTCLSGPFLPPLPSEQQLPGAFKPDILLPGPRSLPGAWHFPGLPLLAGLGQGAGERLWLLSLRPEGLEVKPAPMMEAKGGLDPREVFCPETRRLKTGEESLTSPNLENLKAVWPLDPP
To be noted: protein: recombinant; tags: N-terminal GST; dsDNA, one strand shown. The method in brief:
as §1

The target of the next experiment is T8, ETS2 (Homo sapiens, UniProt P15036 1-469).
T8 sequence: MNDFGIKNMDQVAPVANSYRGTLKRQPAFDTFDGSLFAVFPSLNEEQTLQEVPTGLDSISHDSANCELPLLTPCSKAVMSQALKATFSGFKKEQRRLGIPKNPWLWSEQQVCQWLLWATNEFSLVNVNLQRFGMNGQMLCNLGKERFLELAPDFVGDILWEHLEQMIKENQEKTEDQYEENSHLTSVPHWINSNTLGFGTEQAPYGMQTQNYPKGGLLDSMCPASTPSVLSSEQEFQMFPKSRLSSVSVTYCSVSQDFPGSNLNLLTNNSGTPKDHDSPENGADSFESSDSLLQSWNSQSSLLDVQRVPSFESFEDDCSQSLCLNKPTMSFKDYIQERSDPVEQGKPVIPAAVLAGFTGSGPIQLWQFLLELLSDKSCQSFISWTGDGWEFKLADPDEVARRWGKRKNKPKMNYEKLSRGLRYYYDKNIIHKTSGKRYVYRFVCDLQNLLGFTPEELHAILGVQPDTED
To be noted: protein: recombinant; tags: N-terminal GST; dsDNA, one strand shown. The method in brief:
as §1

In the next experiment the target is T9, SPDEF (Homo sapiens, UniProt O95238 1-335).
T9 sequence: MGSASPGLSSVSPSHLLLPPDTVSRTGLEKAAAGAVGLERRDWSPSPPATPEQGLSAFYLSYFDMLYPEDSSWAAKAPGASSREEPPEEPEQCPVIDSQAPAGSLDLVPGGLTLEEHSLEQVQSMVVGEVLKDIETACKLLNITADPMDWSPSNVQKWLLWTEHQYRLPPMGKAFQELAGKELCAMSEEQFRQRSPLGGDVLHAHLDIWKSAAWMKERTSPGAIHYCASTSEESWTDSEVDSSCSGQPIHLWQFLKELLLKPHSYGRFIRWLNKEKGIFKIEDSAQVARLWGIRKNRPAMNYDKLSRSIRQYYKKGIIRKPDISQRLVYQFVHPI
To be noted: protein: recombinant; tags: N-terminal GST; dsDNA, one strand shown. The method in brief:
as §1

For a further experiment, the target named is T10, ETV7 (Homo sapiens, UniProt Q9Y603 1-341).
T10 sequence: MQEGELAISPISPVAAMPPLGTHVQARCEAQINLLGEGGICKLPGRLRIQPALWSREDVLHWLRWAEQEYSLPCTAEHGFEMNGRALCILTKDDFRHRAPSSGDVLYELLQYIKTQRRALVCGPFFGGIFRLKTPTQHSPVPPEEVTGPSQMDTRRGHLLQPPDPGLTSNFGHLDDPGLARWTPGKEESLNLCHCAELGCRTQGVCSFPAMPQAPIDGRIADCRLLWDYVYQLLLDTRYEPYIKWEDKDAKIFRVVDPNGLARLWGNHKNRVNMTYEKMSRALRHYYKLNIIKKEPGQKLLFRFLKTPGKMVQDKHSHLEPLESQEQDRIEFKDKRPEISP
To be noted: protein: recombinant; tags: N-terminal GST; dsDNA, one strand shown. The method in brief:
as §1

Another experiment addresses T11, ELF5 (Homo sapiens, UniProt Q9UKW6-2 1-255).
T11 sequence: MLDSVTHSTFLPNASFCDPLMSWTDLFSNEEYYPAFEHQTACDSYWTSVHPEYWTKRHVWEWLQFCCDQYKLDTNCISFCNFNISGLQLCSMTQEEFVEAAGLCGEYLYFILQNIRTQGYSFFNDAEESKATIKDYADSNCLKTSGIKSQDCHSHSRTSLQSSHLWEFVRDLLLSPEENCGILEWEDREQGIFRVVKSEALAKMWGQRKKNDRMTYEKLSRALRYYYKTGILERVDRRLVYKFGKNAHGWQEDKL
Conditions: protein: recombinant; tags: N-terminal GST; dsDNA, one strand shown. The method in brief: as §1

The next experiment concerns the target T12, ETV3 (Homo sapiens, UniProt P41162-2 1-143).
T12 sequence: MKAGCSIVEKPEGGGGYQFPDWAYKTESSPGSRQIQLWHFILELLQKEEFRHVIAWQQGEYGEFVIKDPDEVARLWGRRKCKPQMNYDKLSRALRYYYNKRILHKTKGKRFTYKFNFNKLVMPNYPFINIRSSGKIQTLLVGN
Conditions: protein: recombinant; tags: N-terminal GST; dsDNA, one strand shown. The method in brief: as §1

The target of a further experiment is ETV6 (Homo sapiens, UniProt P41212 1-452). To be noted: protein: recombinant; tags: N-terminal GST; dsDNA, one strand shown. The method in brief: as §1
ETV6, sequence (P41212 whole entry): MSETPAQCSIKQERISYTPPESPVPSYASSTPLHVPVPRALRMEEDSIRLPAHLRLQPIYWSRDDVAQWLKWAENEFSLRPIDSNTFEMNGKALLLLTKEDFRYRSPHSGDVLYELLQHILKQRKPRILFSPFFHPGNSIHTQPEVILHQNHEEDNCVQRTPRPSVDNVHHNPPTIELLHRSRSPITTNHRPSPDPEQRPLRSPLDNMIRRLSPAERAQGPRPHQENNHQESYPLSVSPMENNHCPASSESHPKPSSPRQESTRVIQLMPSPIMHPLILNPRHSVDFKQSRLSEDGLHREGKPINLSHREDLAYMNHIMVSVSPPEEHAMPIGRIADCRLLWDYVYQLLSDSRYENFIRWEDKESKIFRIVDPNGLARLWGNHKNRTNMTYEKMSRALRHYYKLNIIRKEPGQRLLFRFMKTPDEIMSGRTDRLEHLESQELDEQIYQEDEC

CRX, sequence (O43186 whole entry): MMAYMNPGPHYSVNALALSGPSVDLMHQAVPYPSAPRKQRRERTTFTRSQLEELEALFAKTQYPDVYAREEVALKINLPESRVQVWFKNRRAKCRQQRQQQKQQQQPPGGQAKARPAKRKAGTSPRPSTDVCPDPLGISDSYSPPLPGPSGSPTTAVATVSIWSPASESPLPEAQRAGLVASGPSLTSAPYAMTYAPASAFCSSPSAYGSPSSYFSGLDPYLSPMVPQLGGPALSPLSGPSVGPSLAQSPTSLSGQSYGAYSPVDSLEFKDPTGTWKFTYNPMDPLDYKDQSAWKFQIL
HSF1, sequence (Q00613 whole entry): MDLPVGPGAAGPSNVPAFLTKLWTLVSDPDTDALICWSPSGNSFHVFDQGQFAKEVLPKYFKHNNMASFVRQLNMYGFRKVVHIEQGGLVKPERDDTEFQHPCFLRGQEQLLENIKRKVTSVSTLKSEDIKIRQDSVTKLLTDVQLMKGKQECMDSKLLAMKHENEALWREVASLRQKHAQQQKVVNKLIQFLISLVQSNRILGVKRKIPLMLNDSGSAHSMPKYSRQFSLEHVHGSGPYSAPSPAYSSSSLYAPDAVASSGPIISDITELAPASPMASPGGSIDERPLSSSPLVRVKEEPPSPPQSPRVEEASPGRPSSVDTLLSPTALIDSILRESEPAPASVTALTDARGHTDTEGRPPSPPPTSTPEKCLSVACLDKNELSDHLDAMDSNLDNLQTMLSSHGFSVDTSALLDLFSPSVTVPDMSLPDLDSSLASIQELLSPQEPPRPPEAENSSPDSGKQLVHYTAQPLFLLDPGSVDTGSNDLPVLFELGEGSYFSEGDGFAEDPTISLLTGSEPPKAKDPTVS

With TTTTTC, the binding signal is 1.19 fold enrichment (6-mer frequency, TF over GST control) with FEV; 1.27 fold enrichment (6-mer frequency, TF over GST control) with ETV5; 1.44 fold enrichment (6-mer frequency, TF over GST control) in the experiment with HSF1; 1.11 fold enrichment (6-mer frequency, TF over GST control) with SPIC; 1.32 fold enrichment (6-mer frequency, TF over GST control) with ELF4; 1.16 fold enrichment (6-mer frequency, TF over GST control) with ELK4. In addition, the binding signal was 1.24 fold enrichment (6-mer frequency, TF over GST control) with ETV2; 1.26 fold enrichment (6-mer frequency, TF over GST control) with ELF3; 1.09 fold enrichment (6-mer frequency, TF over GST control) in the experiment with CRX; 1.21 fold enrichment (6-mer frequency, TF over GST control) with ETV1; 1.16 fold enrichment (6-mer frequency, TF over GST control) with ERF; 1.34 fold enrichment (6-mer frequency, TF over GST control) in the experiment with ETV3L. Moreover, the binding signal with ETS2 is 1.17 fold enrichment (6-mer frequency, TF over GST control); with SPDEF, 1.21 fold enrichment (6-mer frequency, TF over GST control); with ETV7 it was 1.23 fold enrichment (6-mer frequency, TF over GST control); with ELF5, 1.37 fold enrichment (6-mer frequency, TF over GST control); with ETV3, 1.25 fold enrichment (6-mer frequency, TF over GST control); with ETV6, 1.15 fold enrichment (6-mer frequency, TF over GST control).

Source of the values: PMC7862700, “An all-to-all approach to the identification of sequence-specific readers for epigenetic DNA modifications on cytosine”.
